{"source": "PubChem BioAssay AID493168", "about": "(National Center for Advancing Translational Sciences (NCATS), 2011)", "note": "Inconclusive results are not listed. Active and inactive are the calls of the source. Calls come from the whole dose curve; as a rule, active = well fitted inhibition curve with a large enough effect; inconclusive = small, poorly fitted or top-dose-only effect, or effect the other way; inactive = flat fitted curve, though single readings scatter. Potency is the fitted concentration of half-maximal effect.", "data": [{"target": "Ubiquitin carboxyl-terminal hydrolase 2 (Homo sapiens) (UniProt O75604)", "sequence (O75604 whole entry, looked up)": "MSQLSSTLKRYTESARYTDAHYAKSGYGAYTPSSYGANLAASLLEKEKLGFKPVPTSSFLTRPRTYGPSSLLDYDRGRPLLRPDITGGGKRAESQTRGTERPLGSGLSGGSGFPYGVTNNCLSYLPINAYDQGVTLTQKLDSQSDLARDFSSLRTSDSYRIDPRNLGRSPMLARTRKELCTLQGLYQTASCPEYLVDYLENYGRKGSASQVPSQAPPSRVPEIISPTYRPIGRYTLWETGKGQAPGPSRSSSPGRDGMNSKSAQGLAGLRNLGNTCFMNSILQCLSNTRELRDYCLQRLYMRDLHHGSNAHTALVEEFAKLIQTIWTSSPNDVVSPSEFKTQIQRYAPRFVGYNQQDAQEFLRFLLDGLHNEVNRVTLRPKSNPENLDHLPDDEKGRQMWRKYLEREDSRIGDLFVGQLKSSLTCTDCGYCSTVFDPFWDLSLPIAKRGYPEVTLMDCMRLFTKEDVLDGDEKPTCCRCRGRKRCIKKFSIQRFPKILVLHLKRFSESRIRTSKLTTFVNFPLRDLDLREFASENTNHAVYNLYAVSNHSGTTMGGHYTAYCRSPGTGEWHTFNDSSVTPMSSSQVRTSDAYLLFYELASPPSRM", "assay": "Confirmation Assay for Inhibitors of Ubiquitin-specific Protease USP2a Using CHOP2 as the Reporter; note: nearly all actives have a fitted effect of over 55% in size;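 for activity change, negative = inhibition: plate controls were DMSO wells for no effect and full inhibition by NEM control for full effect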", "details": "USP2 core, Ub-CHOP2 coupled reporter fluorescence; series mostly up to 38.3 µM; activity change, negative = inhibition: at the top concentration", "procedure,_shortened": "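Ub-CHOP2 cleavage coupled to reporter activation was read by fluorescence after 60 min at RT, with 25 nM final Ub-CHOP2 and substrate. Enzyme (10 nM final USP2 core) first sat 30 min with compound; data were normalized to NEM and fitted to concentration-response curves.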", "values": [{"compound": "COc1cc(/C=C/[N+](=O)[O-])ccc1OCc1cccc(C(=O)O)c1", "activity change, negative = inhibition": "-1.64% (inactive)"}, {"compound": "CCOC(=O)c1[nH]c2ccc(OC)cc2c1NC(=O)CCN1CCC(C)CC1", "activity change, negative = inhibition": "-3.28% (inactive)"}, {"compound": "CC(=O)c1c(N2CCCC2)[nH]c(-c2ccccc2)nc1=S", "activity change, negative = inhibition": "3.15% (inactive)"}, {"compound": "O=C(O)CCn1c(C2CCCCC2)nc2ccccc21", "activity change, negative = inhibition": "-3.24% (inactive)"}, {"compound": "O=C(Nc1ccc2c(c1)OCO2)NC1(C(F)(F)F)Oc2ccccc2O1", "activity change, negative = inhibition": "0.65% (inactive)"}, {"compound": "O=C(CSc1ccc(Br)c2cccc(Cl)c12)Nc1ccc(S(=O)(=O)Nc2nccs2)cc1", "Potency": "9.27 µM (active)"}, {"compound": "COc1ccc(S(=O)(=O)N2CCCC2C(=O)NCc2cccs2)cc1", "note": "(configuration not stated)", "activity change, negative = inhibition": "2.04% (inactive)"}, {"compound": "CC1CC(C)CN(C(=O)CSc2nnc(-c3ccc(Cl)cc3)o2)C1", "note": "(configuration not stated)", "activity change, negative = inhibition": "-4.82% (inactive)"}, {"compound": "COc1ccc(/C=C2/SC(=S)N(c3ccc(S(=O)(=O)Nc4nccs4)cc3)C2=O)cc1", "Potency": "13.1 µM (active)"}, {"compound": "O=C(N/N=C1\\CC(c2ccccc2)Oc2ccccc21)c1ccc(O)cc1", "note": "(configuration not stated)", "activity change, negative = inhibition": "1.02% (inactive)"}, {"compound": "O=C(NC1CCCC1)C1C2C=CC(C2)C1C(=O)N1CCOCC1", "note": "(configuration not stated)", "activity change, negative = inhibition": "4.55% (inactive)"}, {"compound": "CC(C)N(C(=O)c1sc2cc([N+](=O)[O-])ccc2c1Cl)C(C)C", "activity change, negative = inhibition": "1.04% (inactive)"}, {"compound": "CCCn1nnc(NC(=O)c2cccc(OCC(C)C)c2)n1", "activity change, negative = inhibition": "2.02% (inactive)"}, {"compound": "O=C(Nc1ccc(Nc2ccncc2)cc1)c1ccc(Nc2ccnc3ccc([N+](=O)[O-])cc23)cc1[N+](=O)[O-]", "activity change, negative = inhibition": "-16.8% (inactive)"}, {"compound": "O=C(CCSCc1ccc(Cl)cc1)NCCc1ccccc1", "activity change, negative = inhibition": "-2.88% (inactive)"}, {"compound": "O=C(CC1Oc2ccccc2NC1=O)NCc1ccc(Cl)cc1", "note": "(configuration not stated)", "activity change, negative = inhibition": "-0.66% (inactive)"}, {"compound": "Cc1csc(NC(=O)CCn2c(=O)sc3ccccc32)n1", "activity change, negative = inhibition": "-5.5% (inactive)"}]}]}
